# Data published in PMC7862700, “An all-to-all approach to the identification of sequence-specific readers for epigenetic DNA modifications on cytosine”.
# Key:
# Test in all cases: DAPPL (digital affinity profiling via proximity ligation, sequencing); 10 mM Tris-HCl pH 7.5, 50 mM NaCl, 1 mM DTT, 4% glycerol, room temperature, 30 min; GST-TFs on glutathione beads, 16-mer random dsDNA library, 0.1% formaldehyde crosslink after washing; high values mean tight binding
# FEV = target: T1, FEV (Homo sapiens, UniProt Q99581 1-238); conditions: protein: recombinant; tags: N-terminal GST; dsDNA, one strand shown
# T1 sequence: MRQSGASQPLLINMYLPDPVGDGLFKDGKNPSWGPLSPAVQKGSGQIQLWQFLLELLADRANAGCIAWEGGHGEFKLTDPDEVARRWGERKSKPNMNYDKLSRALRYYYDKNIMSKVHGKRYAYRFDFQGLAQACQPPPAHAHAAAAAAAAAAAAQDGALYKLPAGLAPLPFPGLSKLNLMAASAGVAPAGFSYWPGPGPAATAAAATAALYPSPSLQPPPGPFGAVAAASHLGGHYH
# In short: (§1)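 The binding signal reported is, for every hexamer, its read frequency for a factor over its read frequency for the tag-only sample. Reads came from pools of yeast-expressed, GST-fused human transcription factors on glutathione beads, barcoded with DNA and mixed with that sample, which were incubated with 200 nmole of a random double-stranded 16-mer DNA library in Tris/NaCl/DTT/glycerol buffer at room temperature for 30 min. After washing, the pools were crosslinked with 0.1% formaldehyde, proximity-ligated with BsaI/T4 ligase for 1 h at 37 °C, PCR-amplified and sequenced on an Illumina NextSeq500.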
# ETV5 = ETV5 (Homo sapiens, UniProt P41161 1-510); conditions: protein: recombinant; tags: N-terminal GST; dsDNA, one strand shown
# In short: as §1
# HSF1 = HSF1 (Homo sapiens, UniProt Q00613 1-529); conditions: protein: recombinant; tags: N-terminal GST; chain copies: 3; dsDNA, one strand shown
# In short: as §1
# SPIC = target: T2, SPIC (Homo sapiens, UniProt Q8N5J4 1-248); conditions: protein: recombinant; tags: N-terminal GST; dsDNA, one strand shown
# T2 sequence: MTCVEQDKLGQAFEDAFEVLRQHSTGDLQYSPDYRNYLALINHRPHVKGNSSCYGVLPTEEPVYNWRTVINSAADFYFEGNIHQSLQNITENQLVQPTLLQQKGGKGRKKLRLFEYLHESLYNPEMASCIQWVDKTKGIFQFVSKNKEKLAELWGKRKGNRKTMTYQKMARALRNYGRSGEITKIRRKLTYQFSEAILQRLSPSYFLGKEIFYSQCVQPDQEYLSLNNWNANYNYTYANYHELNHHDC
# In short: as §1
# ELF4 = ELF4 (Homo sapiens, UniProt Q99607 1-663); conditions: protein: recombinant; tags: N-terminal GST; dsDNA, one strand shown
# In short: as §1
# ELK4 = target: T3, ELK4 (Homo sapiens, UniProt P28324-2 1-405); conditions: protein: recombinant; tags: N-terminal GST; dsDNA, one strand shown
# T3 sequence: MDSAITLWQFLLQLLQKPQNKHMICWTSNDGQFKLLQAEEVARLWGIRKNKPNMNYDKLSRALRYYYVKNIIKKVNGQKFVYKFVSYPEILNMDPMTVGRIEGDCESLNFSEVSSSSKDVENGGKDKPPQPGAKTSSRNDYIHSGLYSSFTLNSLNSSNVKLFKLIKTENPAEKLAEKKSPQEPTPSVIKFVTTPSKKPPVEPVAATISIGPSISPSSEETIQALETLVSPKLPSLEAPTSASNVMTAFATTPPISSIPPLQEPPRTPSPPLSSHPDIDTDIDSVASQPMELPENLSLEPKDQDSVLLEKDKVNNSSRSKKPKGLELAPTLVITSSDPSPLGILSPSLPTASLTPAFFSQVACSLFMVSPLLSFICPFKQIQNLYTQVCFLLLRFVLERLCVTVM
# In short: as §1
# ETV2 = target: T4, ETV2 (Homo sapiens, UniProt O00321 1-342); conditions: protein: recombinant; tags: N-terminal GST; dsDNA, one strand shown
# T4 sequence: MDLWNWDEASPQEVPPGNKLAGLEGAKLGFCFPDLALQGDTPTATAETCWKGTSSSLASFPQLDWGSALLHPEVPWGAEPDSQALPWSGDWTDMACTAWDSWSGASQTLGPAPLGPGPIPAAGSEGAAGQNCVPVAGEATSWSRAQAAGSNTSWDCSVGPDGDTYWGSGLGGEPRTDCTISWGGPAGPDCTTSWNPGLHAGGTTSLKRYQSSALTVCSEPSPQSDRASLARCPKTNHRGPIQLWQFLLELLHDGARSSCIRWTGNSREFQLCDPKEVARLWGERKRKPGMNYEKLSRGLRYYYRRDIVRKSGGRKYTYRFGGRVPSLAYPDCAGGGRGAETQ
# In short: as §1
# ELF3 = target: T5, ELF3 (Homo sapiens, UniProt P78545 1-371); conditions: protein: recombinant; tags: N-terminal GST; dsDNA, one strand shown
# T5 sequence: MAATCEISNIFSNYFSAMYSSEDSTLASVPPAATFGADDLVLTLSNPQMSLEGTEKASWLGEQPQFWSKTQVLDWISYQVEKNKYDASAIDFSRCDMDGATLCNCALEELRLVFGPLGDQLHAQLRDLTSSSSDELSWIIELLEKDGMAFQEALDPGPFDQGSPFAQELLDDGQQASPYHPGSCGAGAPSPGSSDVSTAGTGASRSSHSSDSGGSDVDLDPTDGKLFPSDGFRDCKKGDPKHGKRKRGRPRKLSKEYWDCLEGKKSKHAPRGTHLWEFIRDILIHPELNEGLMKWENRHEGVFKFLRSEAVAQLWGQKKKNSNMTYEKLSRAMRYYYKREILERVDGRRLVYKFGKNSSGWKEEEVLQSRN
# In short: as §1
# ETV1 = ETV1 (Homo sapiens, UniProt P50549 1-477); conditions: protein: recombinant; tags: N-terminal GST; dsDNA, one strand shown
# In short: as §1
# Sequence of ETV5 (P41161 whole entry): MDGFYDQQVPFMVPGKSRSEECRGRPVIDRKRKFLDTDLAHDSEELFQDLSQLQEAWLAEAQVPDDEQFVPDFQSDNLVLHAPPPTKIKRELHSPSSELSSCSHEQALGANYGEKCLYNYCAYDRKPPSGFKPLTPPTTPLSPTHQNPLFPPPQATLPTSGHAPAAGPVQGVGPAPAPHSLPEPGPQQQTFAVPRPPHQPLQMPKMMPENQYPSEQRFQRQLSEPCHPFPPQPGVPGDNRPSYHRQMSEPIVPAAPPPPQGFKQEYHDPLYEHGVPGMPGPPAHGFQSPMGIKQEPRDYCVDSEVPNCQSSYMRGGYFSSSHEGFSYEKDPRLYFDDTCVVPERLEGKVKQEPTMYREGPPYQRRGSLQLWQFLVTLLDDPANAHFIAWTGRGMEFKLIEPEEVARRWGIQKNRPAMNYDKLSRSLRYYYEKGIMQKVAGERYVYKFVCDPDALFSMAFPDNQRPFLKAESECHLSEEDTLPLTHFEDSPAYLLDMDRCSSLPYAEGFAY
# Sequence of ELF4 (Q99607 whole entry): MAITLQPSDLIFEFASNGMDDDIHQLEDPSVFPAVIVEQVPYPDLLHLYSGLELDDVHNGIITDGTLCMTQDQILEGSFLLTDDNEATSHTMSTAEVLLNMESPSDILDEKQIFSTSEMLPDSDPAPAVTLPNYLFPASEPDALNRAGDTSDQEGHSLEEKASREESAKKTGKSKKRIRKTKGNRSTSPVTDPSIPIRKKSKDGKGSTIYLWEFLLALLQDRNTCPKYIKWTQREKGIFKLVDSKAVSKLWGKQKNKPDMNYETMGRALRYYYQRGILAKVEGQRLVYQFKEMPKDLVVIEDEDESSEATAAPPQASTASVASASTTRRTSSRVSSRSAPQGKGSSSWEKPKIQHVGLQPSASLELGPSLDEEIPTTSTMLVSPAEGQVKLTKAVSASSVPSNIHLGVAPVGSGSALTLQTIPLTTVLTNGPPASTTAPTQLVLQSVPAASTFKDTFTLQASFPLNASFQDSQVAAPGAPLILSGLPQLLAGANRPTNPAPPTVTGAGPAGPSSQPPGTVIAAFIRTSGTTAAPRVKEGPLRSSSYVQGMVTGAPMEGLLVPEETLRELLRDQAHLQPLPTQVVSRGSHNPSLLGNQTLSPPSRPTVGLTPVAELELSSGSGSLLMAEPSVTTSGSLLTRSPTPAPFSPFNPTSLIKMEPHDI
# Sequence of ETV1 (P50549 whole entry): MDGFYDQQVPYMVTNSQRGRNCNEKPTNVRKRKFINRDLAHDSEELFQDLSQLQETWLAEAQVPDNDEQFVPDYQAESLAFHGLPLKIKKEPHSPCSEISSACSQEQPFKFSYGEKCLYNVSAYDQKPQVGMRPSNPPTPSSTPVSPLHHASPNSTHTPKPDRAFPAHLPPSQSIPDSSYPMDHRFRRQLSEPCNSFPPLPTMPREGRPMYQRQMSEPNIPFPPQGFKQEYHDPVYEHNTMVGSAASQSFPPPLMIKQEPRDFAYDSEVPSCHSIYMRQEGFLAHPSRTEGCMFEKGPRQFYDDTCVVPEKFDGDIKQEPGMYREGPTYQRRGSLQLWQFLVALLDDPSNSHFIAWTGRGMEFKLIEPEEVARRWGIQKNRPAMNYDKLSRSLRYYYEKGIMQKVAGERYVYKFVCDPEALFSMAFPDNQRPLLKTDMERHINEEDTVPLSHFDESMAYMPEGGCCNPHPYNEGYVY
# Sequence of HSF1 (Q00613 whole entry): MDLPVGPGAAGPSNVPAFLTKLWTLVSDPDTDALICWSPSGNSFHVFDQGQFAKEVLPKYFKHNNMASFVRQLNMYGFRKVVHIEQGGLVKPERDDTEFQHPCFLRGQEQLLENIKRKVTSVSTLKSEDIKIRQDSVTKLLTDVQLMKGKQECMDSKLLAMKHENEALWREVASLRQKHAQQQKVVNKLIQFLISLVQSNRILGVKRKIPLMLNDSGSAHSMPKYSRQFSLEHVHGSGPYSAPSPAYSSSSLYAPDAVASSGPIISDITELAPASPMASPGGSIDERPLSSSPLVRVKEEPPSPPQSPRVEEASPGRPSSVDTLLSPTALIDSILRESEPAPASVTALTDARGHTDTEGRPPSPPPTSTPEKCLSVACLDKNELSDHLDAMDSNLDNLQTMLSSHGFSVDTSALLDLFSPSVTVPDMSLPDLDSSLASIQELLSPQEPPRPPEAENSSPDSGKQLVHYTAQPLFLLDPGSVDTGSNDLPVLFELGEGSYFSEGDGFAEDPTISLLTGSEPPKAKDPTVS
sequence,measurement,setting,value
GAAGTT,binding signal,FEV,"1.62 fold enrichment (6-mer frequency, TF over GST control)"
same,binding signal,ETV5,"1.66 fold enrichment (6-mer frequency, TF over GST control)"
same,binding signal,HSF1,"1.39 fold enrichment (6-mer frequency, TF over GST control)"
same,binding signal,SPIC,"1.76 fold enrichment (6-mer frequency, TF over GST control)"
same,binding signal,ELF4,"1.61 fold enrichment (6-mer frequency, TF over GST control)"
same,binding signal,ELK4,"1.52 fold enrichment (6-mer frequency, TF over GST control)"
same,binding signal,ETV2,"1.58 fold enrichment (6-mer frequency, TF over GST control)"
same,binding signal,ELF3,"1.82 fold enrichment (6-mer frequency, TF over GST control)"
same,binding signal,ETV1,"1.63 fold enrichment (6-mer frequency, TF over GST control)"
